Assay outcomes (PubChem BioAssay)
Tg IFNy HTS – inhibitors of Toxoplasma gondii growth with IFN-gamma. Toxoplasma gondii growth in IFN-gamma-treated host cells; active compounds read low. activity change, negative = inhibition, % (no concentration beside the values). 3.8% of 69,000 active; in the data active = activity change below about -70%, passing the limit was not always enough;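 note: host cells are HeLa cells infected with Toxoplasma gondii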
Of the large screens only hits and unclear results are named; the others gave an inactive call; ! = not active in a repeat. The entries come from a sample that favours hits as a whole.

C=CCN1CCO[C@H]2CN(C(=O)Cc3ccsc3)CC[C@@H]2C1	none
OC[C@H]1O[C@@H](n2cnc3c(NC4CCCC4)nc(Cl)nc32)[C@H](O)[C@@H]1O	none
Cc1ccc2nc(NC(=O)C(C)(C)C)[nH]c(=O)c2c1	none
CCCS(=O)c1ccc2nc(NC(=O)OC)[nH]c2c1 (configuration not stated)	none
CCc1ccccc1S(=O)(=O)NCC(c1cccnc1)c1cn(C)c2ccccc12 (configuration not stated)	Tg IFNy HTS -83
C=CCn1c(=O)c(C(=O)NCc2ccc(F)cc2)c(O)c2ccccc21	none
CC(c1ccccn1)N(C)Cc1cccn1S(=O)(=O)c1ccccc1 (configuration not stated)	none
O=C(C1CCN(C2CCN(Cc3nc4ccccc4s3)CC2)CC1)N1CCCC1	none
Cc1cc(C)n(-c2ccc(C(=O)Nc3nnc(CCc4ccccc4)s3)cc2)n1	none
Cc1c(S(=O)(=O)N2CCC(c3cc(C(=O)NCc4cccs4)on3)CC2)cnn1C	none
CN1C(=O)c2cc(NC(=O)c3ccc(C(F)(F)F)cc3)ccc2OC[C@H]2O[C@@H](CC(=O)NCc3ccc4c(c3)OCO4)CC[C@H]21	none
O=C(NCCc1csc(-c2ccc(Cl)cc2)n1)C(=O)Nc1ccc(F)cc1	none
O=C1N(Cc2ccccc2)C(=O)C2(CCN(Cc3c[nH]c4ccccc34)CC2)N1CCc1ccccc1	Tg IFNy HTS -77
CCn1c(=O)c(-c2ccn[nH]2)cc2c(C)nc(N)nc21	Tg IFNy HTS -74
O=C(NCCC1=CCCCC1)c1nc(Nc2ccccc2)c2ccccc2n1	Tg IFNy HTS -76
Cc1noc([C@@]23COC[C@@H]2CN(C(=O)c2cscn2)C3)n1	none
COc1cccc2ccc(CN3CCC(c4cc(-c5cnn(C)c5)cc(C)n4)CC3)nc12	none
CCOCC1CN(C(=O)Cc2ccc(OC)cc2)Cc2ccnn2C1 (configuration not stated)	none
COc1cccc(Nc2ncnn3ccc(CN4CC[C@@H](N)[C@H](O)C4)c23)c1	none
CC(=O)NCC(=O)N1CCC2(CC1)CC(Nc1ncccn1)C2	none
CN(C)C(=O)c1cccc(-c2ccc(C3[C@H]4CNC[C@@H]3N4S(=O)(=O)Cc3ccccc3)cc2)c1 (some centres not stated)	none
CCN1C(=O)CCc2cc(NS(=O)(=O)c3cccc(Br)c3)ccc21	none
CCN1C(=O)CCc2cc(C(=O)NC3CCCCC3)ccc21	none
C[C@@H]1CN([C@H](C)CO)C(=O)c2cc(NS(=O)(=O)c3ccc(Cl)cc3)ccc2O[C@@H](C)CCCCO[C@@H]1CN(C)C(=O)CCCN(C)C	none
COc1ccc2cnc(C3CCCN(C(=O)c4cccnc4)C3)cc2c1C (configuration not stated)	none
COc1cc(NC(=S)NCCCN(C)C)c(OC)cc1NC(C)=O	none
COC(=O)Nc1nc2ccc(C(=O)c3ccccc3C(=O)OC(C)C)cc2[nH]1	Tg IFNy HTS -101
O=S(=O)(NC1CCC12CCN(Cc1ccoc1)CC2)c1ccccc1 (configuration not stated)	none
O=C1CCc2cc(S(=O)(=O)N3CCCc4ccccc43)cc3c2N1CCC3	none
Cc1ccc(F)c(-c2cc(C(N)=O)ccn2)c1	none
COc1ccc(-c2nc(CN(c3ccc(C)cc3)S(=O)(=O)c3cccs3)c(C)o2)cc1OC	none
Cc1cc2c(cc1CN(C)Cc1ccccc1N1CCOCC1)n(C)c(=O)n2C	none
O=C(O)c1cc(-c2ccccc2)c(C(F)(F)F)s1	none
COCC(C)(C)C(=O)N1CCC(Cc2n[nH]c(=O)n2-c2ccccc2)CC1	none
COc1ccc2c(c1)NC1(CCN(C(=O)COc3ccc(F)cc3)CC1)c1cccn1-2	none
O=C1CN(/N=C/c2ccc(-c3ccc([N+](=O)[O-])cc3)o2)C(=O)N1	Tg IFNy HTS -76
C[C@@H]1COC(Nc2ccc3ncnc(Nc4ccc(OCc5nccs5)c(Cl)c4)c3c2)=N1	Tg IFNy HTS -73
O=S1(=O)Cc2cnc(NCC3CC3)nc2[C@H]2CN(Cc3ccc(F)cc3)C[C@@H]21	none
Oc1c(Cl)cc(Cl)cc1C1Nc2cc(Cl)c(C(F)(F)F)cc2N1 (configuration not stated)	Tg IFNy HTS -87.5
CCOC1C2CCC1N(C(=O)c1ccc[nH]1)C2 (configuration not stated)	none
COCC1(NC(=O)c2cnc(C(C)C)[nH]c2=O)CCCC1	none
COc1cc(/C=C/c2ccc(OC)cc2OC)cc(OC)c1	Tg IFNy HTS -76.5!
Cc1ccc(-c2coc(-c3ccc(NC(=O)Nc4ccc5c(c4)OCCO5)cc3)n2)c(C)c1	none
CC1c2cccn2CCN1C(=O)c1cn[nH]c1-n1cnnn1 (configuration not stated)	none
Cc1ccc(S(=O)(=O)Oc2ccc3oc(=O)sc3c2)cc1	none
CCOc1ccccc1-c1ccccc1NC(=O)C1(C)CC(=O)N2C=CC=CC2=N1 (configuration not stated)	none
O=C(CN1CCN(CC2CC2)C(CCO)C1)NC1CCCCCCC1 (configuration not stated)	none
